Reference: PubChem BioAssay (NCATS)
Where “and” joins values, the source holds several entries; their conditions need not be identical. Equal entries are not always repeated. Results filed as inconclusive are left out. Some compounds were tested as several samples or in several runs, with calls that do not always agree. Calls of active or inactive are those of the source. Calls come from the whole dose curve; as a rule, active = well fitted curve in the direction sought with a large enough effect; inconclusive = small, poorly fitted or top-dose-only effect, or another doubt; inactive = no such curve, though single readings can be large; an effect the other way counts as inactive or inconclusive.

Assays:
[1] = P-glycoprotein substrates identified in KB-8-5-11 adenocarcinoma cell line, qHTS therapeutic library screen (AID 1346987); note: nearly all actives have a fitted effect of over 65% in size; note: potency is the fitted concentration of half-maximal effect; for activity change, negative = cytotoxicity: series mostly up to about 44 µM; % is set by controls: 0 for no effect and ±100 for the full control effect
Procedure, shortened: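 KB-8-5-11, a colchicine-selected P-gp-overexpressing KB-3-1 subline, was grown without colchicine for the assay. Cells were seeded at 500 cells/well, dosed in concentration-response and incubated 72 h at 37 degree C, 5% CO2. Viability was read by CellTiter-Glo luminescence.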

[2] = NS1 protein of Zika virus - qHTS assay to identify small molecule inhibitors in human HEK 293 cells (AID 1347053); note: nearly all actives have a fitted effect of over 55% in size; note: potency is the fitted concentration of half-maximal effect
Procedure, shortened: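 HEK 293; 20 h pre-culture, 37 C/5% CO2; cpd 1 h pre-infection; ZIKV MR766, MOI = 0.5, 24 h, 37 C; TR-FRET NS1 readout (two anti-NS1 Abs); norm. to no-virus vs infected.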

[3] = qHTS of pediatric cancer cell lines to identify multiple opportunities for drug repurposing: Primary screen for SJ-GBM2 cells (AID 1347091); note: potency is the fitted concentration of half-maximal effect;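 for activity change, negative = cytotoxic: plate controls were DMSO neutral control for no effect and bortezomib for full effect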
Procedure, shortened: (§1)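 Viability measured as metabolically active cells via CellTiter-Glo luminescence following 48 hours of compound exposure, 11-point dilutions in confirmatory testing. 500-1,000 cells/well plated 5 hours before dosing; controls were DMSO and 2.3 µM bortezomib.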

[4] = qHTS of pediatric cancer cell lines to identify multiple opportunities for drug repurposing: Primary screen for SK-N-MC cells (AID 1347093); note: potency is the fitted concentration of half-maximal effect;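 for activity change, negative = cytotoxic: series mostly up to about 46 µM; plate controls were DMSO neutral control for no effect and bortezomib for full effect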
Procedure, shortened: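 Metabolically active cells were quantified by ATP-dependent luminescence (CellTiter-Glo, 15 min at room temperature) following 48 h treatment. Cells had been plated at 500-1,000 per well and settled for 5 h beforehand.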

[5] = qHTS of pediatric cancer cell lines to identify multiple opportunities for drug repurposing: Primary screen for U-2 OS cells (AID 1347096);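 note: plate controls were DMSO wells for no effect and bortezomib positive control wells for full effect; nearly all actives have a fitted effect of over 50% in size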
Procedure, shortened: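 Viability after 48 h compound treatment at 37C, 500-1,000 cells/well, read as ATP luminescence with CellTiter-Glo. Primary screens used 11-point (MIPE, 0.78 nM-46 µM) or 8-point (NPC, 0.59 nM-46 µM) final concentrations; follow-up screens used 11-point dilutions.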

[6] = qHTS of pediatric cancer cell lines to identify multiple opportunities for drug repurposing: Primary screen for Saos-2 cells (AID 1347097); note: nearly all actives have a fitted effect of over 40% in size; note: potency is the fitted concentration of half-maximal effect; for activity change, negative = cytotoxic: % is set by controls: 0 for no effect and ±100 for the full control effect
Procedure, shortened: (§2)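 Quantitative HTS format: each compound titrated (MIPE 11 points from 0.78 nM, NPC 8 points from 0.59 nM) onto cells plated 5 hours earlier. After 48 h at 37 degrees C, CellTiter-Glo luminescence was recorded.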

[7] = qHTS of pediatric cancer cell lines to identify multiple opportunities for drug repurposing: Primary screen for DAOY cells (AID 1347090); note: nearly all actives have a fitted effect of over 55% in size; note: potency is the fitted concentration of half-maximal effect;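 for activity change, negative = cytotoxic: series mostly up to about 46 µM; plate controls were DMSO for no effect and bortezomib for full effect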
Procedure, shortened: as §1

[8] = qHTS of pediatric cancer cell lines to identify multiple opportunities for drug repurposing: Primary screen for BT-37 cells (AID 1347094); note: potency is the fitted concentration of half-maximal effect;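 for activity change, negative = cytotoxic: series mostly up to about 57 µM; plate controls were DMSO for no effect and bortezomib for full effect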
Procedure, shortened: as §2

[9] = qHTS of pediatric cancer cell lines to identify multiple opportunities for drug repurposing: Primary screen for TC32 cells (AID 1347089); note: % is set by controls: 0 for no effect and ±100 for the full control effect; nearly all actives have a fitted effect of over 60% in size
Procedure, shortened: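 Luminescent CellTiter-Glo read-out of metabolically active TC32 cells after 48 h compound exposure. Primary: MIPE 11-point, 0.78 nM–46 µM; NPC 8-point, 0.59 nM–46 µM. Confirmatory: 11-point dilutions.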

[10] = qHTS of pediatric cancer cell lines to identify multiple opportunities for drug repurposing: Primary screen for A673 cells (AID 1347092); note: nearly all actives have a fitted effect of over 45% in size; note: potency is the fitted concentration of half-maximal effect; for activity change, negative = cytotoxic: % is set by controls: 0 for no effect and ±100 for the full control effect
Procedure, shortened: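 A673 cells (500-1,000 cells/well in growth media) were pre-incubated 5 h at 37 degrees C, then exposed to compounds for 48 h. Viability was read as CellTiter-Glo luminescence; concentration-response curves came directly from the primary screen.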

[11] = qHTS of pediatric cancer cell lines to identify multiple opportunities for drug repurposing: Primary screen for NB-EBc1 cells (AID 1347095); note: potency is the fitted concentration of half-maximal effect;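 for activity change, negative = cytotoxic: plate controls were DMSO neutral control for no effect and bortezomib for full effect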
Procedure, shortened: as §2

[12] = qHTS of pediatric cancer cell lines to identify multiple opportunities for drug repurposing: Primary screen for SK-N-SH cells (AID 1347098); note: nearly all actives have a fitted effect of over 65% in size; note: potency is the fitted concentration of half-maximal effect;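 for activity change, negative = cytotoxic: DMSO served as neutral control and bortezomib at 2.3 µM as positive control; % is set by controls: 0 for no effect and ±100 for the full control effect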
Procedure, shortened: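 Cells (500-1,000/well) rested 5 h, then received compounds for 48 h; metabolically active cells were measured by CellTiter-Glo luminescence. Final concentrations spanned up to 46 µM (MIPE, 11-point) or 0.59 nM-46 µM (NPC, 8-point) in primary screens, 11-point in follow-ups.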

COc1cc2c(cc1OC)[C@@H]1Cc3ccc(OC)c(OC)c3CN1CC2
inactive: Potency [1] | Potency [2] | Potency [3] | Potency [4] | Potency [5] | Potency [6]

CC1=C(C(=O)Nc2cc3cn[nH]c3cc2F)C(c2ccc(C(F)(F)F)cc2)CC(=O)N1 (stereo not drawn)
inactive: Potency [1] | Potency [2] | Potency [7] | Potency [8] | Potency [5]

CO[C@H]1C=CO[C@@]2(C)Oc3c(C)c(O)c4c(O)c(c(C=NN5CCN(C)CC5)c(O)c4c3C2=O)NC(=O)C(C)=CC=C[C@H](C)[C@H](O)[C@@H](C)[C@@H](O)[C@@H](C)[C@H](OC(C)=O)[C@H]1C
inactive: activity change, negative = cytotoxicity [1] 0.164% [at 9.29 µM] | activity change, negative = cytotoxic [9] 6.56% [at 9.17 µM] | activity change, negative = cytotoxic [7] -7.74% [at 9.22 µM] | activity change, negative = cytotoxic [3] 4.67% [at 9.22 µM] | activity change, negative = cytotoxic [10] 0.264% [at 9.22 µM] | activity change, negative = cytotoxic [4] -4.39% [at 9.22 µM] | activity change, negative = cytotoxic [8] -9.92% [at 11.5 µM] | activity change, negative = cytotoxic [11] -7.84% [at 9.22 µM] | activity change, negative = cytotoxic [5] -1.44% [at 9.22 µM] | activity change, negative = cytotoxic [12] -10.6% [at 11.4 µM]

N#CC(=C1Nc2ccccc2S1)c1ccnc(OCc2ccc(CN3CCOCC3)cc2)n1
active: Potency [7] 0.0093 µM | Potency [3] 3.32 µM | Potency [10] 0.0235 µM | Potency [4] 0.0053 µM | Potency [8] 0.306 µM | Potency [11] 0.526 µM | Potency [6] 0.0148 µM | Potency [12] 0.482 µM
inactive: Potency [1] | Potency [2]

C[C@H]1[C@H](O)O[C@@H]2O[C@@]3(C)CC[C@@H]4[C@H](C)CC[C@@H]1[C@@]24OO3
active: Potency [1] 18.7 µM | Potency [2] 26.4 µM | Potency [4] 1.05 µM | Potency [8] 3.85 µM | Potency [11] 3.72 µM | Potency [6] 2.96 µM

CC(NCCc1ccc(O)cc1)C(O)c1ccc(O)cc1 (stereo not drawn)
inactive: Potency [1] | Potency [2] | Potency [7] | Potency [3] | Potency [10] | Potency [4] | Potency [8] | Potency [11] | Potency [5] | Potency [6] | Potency [12]

O[C@@H](COc1cccc2ncccc12)CN1CCN(C2c3ccccc3[C@@H]3[C@H](c4ccccc42)C3(F)F)CC1 (stereo partly drawn)
active: Potency [7] 11.8 µM | Potency [3] 3.35 µM | Potency [10] 14.8 µM | Potency [4] 9.35 µM | Potency [11] 4.73 µM | Potency [12] 15.2 µM
inactive: Potency [1] | Potency [9]

Cc1ccc(C2=Nc3ccc(Cl)cc3OC2)cc1
active: Potency [3] 23.5 µM | Potency [10] 18.7 µM | Potency [12] 2.15 µM
inactive: Potency [1] | Potency [2]

c1cc(OCCN2CCCCC2)cc(-c2n[nH]c3ccc(-c4ncn[nH]4)cc23)c1
active: Potency [4] 16.6 µM | Potency [8] 19.3 µM
inactive: Potency [1] | Potency [2] | Potency [3] | Potency [11] | Potency [5] | Potency [6]

CO[C@H]1/C=C\O[C@@]2(C)Oc3c(C)c(O)c4c(O)c(c5c(nc6cc(C)ccn65)c4c3C2=O)NC(=O)C(C)=CC=C[C@H](C)[C@H](O)[C@@H](C)[C@@H](O)[C@@H](C)[C@H](OC(C)=O)[C@H]1C
inactive: Potency [1] | Potency [9] | Potency [7] | Potency [3] | Potency [10] | Potency [8] | Potency [11] | Potency [12]

COc1cc(Cl)cn2c(-c3cccc(NC4CNC4)n3)cnc12
inactive: Potency [1] | Potency [2]
active: Potency [3] 5.26 µM | Potency [4] 2.96 µM | Potency [11] 2.96 µM

C[C@@H](N)c1ccc(C(=O)Nc2ccnc3[nH]ccc23)cc1
active: Potency [10] 9.35 µM | Potency [4] 26.4 µM | Potency [6] 14.8 µM | Potency [12] 21.5 µM
inactive: Potency [1] | Potency [2]

COc1ccc(-c2nc3ccc(C4=NNC(=O)CC4C)cc3[nH]2)cc1 (stereo not drawn)
inactive: Potency [1] | Potency [2]
active: Potency [7] 21.1 µM | Potency [4] 21.1 µM | Potency [11] 11.9 µM

CN(C)CCOc1cc(-c2cn[nH]c2)ccc1NC(=O)C1COc2ccccc2O1 (stereo not drawn)
inactive: Potency [1] | Potency [9] | Potency [7] | Potency [3] | Potency [8] | Potency [11]
active: Potency [10] 18.7 µM | Potency [4] 8.33 µM | Potency [6] 2.96 µM | Potency [12] 10.8 µM

CCCCC[C@H](O)C=C[C@H]1[C@H](O)CC(=O)[C@H]1CCCCCCC(=O)O
inactive: Potency [1] | Potency [2] | Potency [9] | Potency [4] | Potency [8] | Potency [11] | Potency [6]

CN1c2ccccc2C(=O)N2CCc3c([nH]c4ccccc34)C21 (stereo not drawn)
inactive and 1.84 µM (active): Potency [1]
active: Potency [4] 10.5 µM
inactive: Potency [2] | Potency [7] | Potency [3] | Potency [8] | Potency [11] | Potency [5]
